USP28 inh – blocks human USP28 ubiquitin-rhodamine cleavage; Q96RU2; purified USP28, Ub-rhodamine cleavage fluorescence, 30 min; inhibition, % at 25 µM; 47,000 compounds, 3% hits; AID 1645857
USP30 inh – blocks human USP30 ubiquitin-rhodamine cleavage | Q70CQ3 | purified USP30, Ub-rhodamine cleavage fluorescence | inhibition, % at 25 µM | 47,000 compounds, 5.3% hits
Target sequence (Q70CQ3 whole entry, looked up): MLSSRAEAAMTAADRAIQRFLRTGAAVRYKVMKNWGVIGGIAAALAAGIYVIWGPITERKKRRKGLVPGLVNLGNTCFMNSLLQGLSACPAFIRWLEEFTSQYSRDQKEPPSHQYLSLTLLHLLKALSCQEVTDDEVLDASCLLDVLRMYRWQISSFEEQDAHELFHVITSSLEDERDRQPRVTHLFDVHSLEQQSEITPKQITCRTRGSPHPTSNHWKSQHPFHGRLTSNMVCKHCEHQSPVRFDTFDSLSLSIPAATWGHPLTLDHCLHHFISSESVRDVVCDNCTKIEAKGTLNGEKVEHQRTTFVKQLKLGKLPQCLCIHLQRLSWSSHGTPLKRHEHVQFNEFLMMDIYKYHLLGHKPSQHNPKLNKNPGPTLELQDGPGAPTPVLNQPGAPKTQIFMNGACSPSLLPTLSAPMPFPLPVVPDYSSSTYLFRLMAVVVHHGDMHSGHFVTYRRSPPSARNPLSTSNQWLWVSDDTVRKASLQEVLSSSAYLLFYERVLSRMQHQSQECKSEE
USP17 block – blocks human USP17 ubiquitin-rhodamine cleavage. A8MUK1. purified USP17, Ub-rhodamine cleavage fluorescence, 3 h. inhibition, % at 50 µM. 47,000 compounds, 6.5% hits. AID 1645855
USP8 block – human USP8 deubiquitinase inhibition; P40818; purified USP8, Ub-rhodamine cleavage fluorescence, 30 min; inhibition, % at 20 µM; 47,000 compounds, 4.2% hits; AID 1645853
Numbers without * were called inactive; . = no result shown. Rows were chosen to be rich in hits. Some 14% of all compounds tested hit in one or more screens of this group. Cut-off read from the data, not from the text of the source: active = inhibition above about 30%; inactive = the rest.

SMILES	USP28 inh	USP30 inh	USP17 block	USP8 block
Cc1c(C)n(-c2ccccn2)c2ncn(Cc3ccco3)c(=N)c12	-11	-32	-3	-3
Cc1cc(C)nc(NC(=O)c2c[nH]c3ccc(F)cc3c2=O)n1	-116	-305	-130	-5
O=C(NCc1ccccc1)C(Cc1ccccc1)NS(=O)(=O)c1ccc2c(c1)OCCO2 (stereo not given)	56*	52*	86*	31*
O=C(NCc1ccncc1)c1nc(-c2ccncc2)no1	-2	-1	-6	0
Cc1ccc(C(=O)c2cn(CC(=O)Nc3ccccc3)c3ccccc3c2=O)cc1	23	35*	37*	97*
COc1cccc(CNC(=O)[C@H](C)NC(=O)N2CCn3c2nc2ccccc23)c1	-7	-1	-22	-1
O=C(c1cnn2c(-c3ccc4c(c3)OCO4)ccnc12)N1CCN(c2ccccn2)CC1	-8	-2	-7	-6
O=C(Cn1c(=O)n(Cc2ccc3c(c2)OCO3)c(=O)c2ncccc21)c1ccc(Cl)cc1	-8	62*	5	73*
COc1ccc(-c2cc(C(=O)NCC(c3ccc(C)cc3)N3CCCC3)no2)cc1 (stereo not given)	-27	-99	-31	-1
Cc1ccc2[nH]c3c(=O)n(Cc4ccc(N(C)C)cc4)cnc3c2c1	7	16	10	88*
COc1ccc(NC(=O)Cc2csc(NC(=O)c3ccco3)n2)cc1Cl	21	26	49*	24
CCN(c1ccc(OC)cc1)S(=O)(=O)N1CCCC(C(=O)NCc2ccc(Cl)cc2)C1 (stereo not given)	0	-4	-8	-8
Cc1cccc(OCC(=O)Nc2cc(F)c3nc(N4CCOCC4)ccc3c2)c1	-51	-139	-12	60*
CCOc1cc(-c2noc(-c3ccccc3)n2)ccc1OCC(=O)Nc1ncccc1C	7	32*	38*	14
COc1ccc(C)cc1Nc1cc(C)nc2nc(-c3ccco3)nn12	-3	-23	17	-3
CCc1[nH]c(=O)cc2cc(OC)c(OC)cc12	97*	82*	94*	91*
CC(C)C(Nc1ccc(C(F)(F)F)cc1Cl)C(=O)Nc1nc2ccccc2[nH]1 (stereo not given)	24	37*	40*	-255
COc1ccc(C(=O)NCCc2nnc3ccc(SCC(=O)NCc4ccc(F)cc4)nn23)cc1	2	52*	46*	-10
CCOC(=O)c1ccc(NC(=O)CSc2nnc(CNC(=O)c3ccc(OC)cc3)o2)cc1	4	35*	33*	0
COc1cccc(CNC(=O)c2ccccc2NC(=O)c2ccc(F)cc2)c1	-4	41*	7	1
Cc1ccc(C(=O)NCC2COCCO2)cc1NC(=O)c1nsc2ccccc12 (stereo not given)	-5	-4	-18	-2
Cc1snc(SCc2nc(COc3ccc(Cl)cc3Cl)n[nH]2)c1C#N	40*	40*	15	-12
CC(=O)Nc1ccc(Oc2cncc(Cl)c2)nc1	-3	2	5	12
COc1cccc(CN2CCCC(Cc3cc(-c4ccccc4)no3)(C(=O)N(C)C)C2)c1 (stereo not given)	10	0	-1	4
Nc1ncnc2sc(Nc3ccc([N+](=O)[O-])cc3)nc12	33*	39*	34*	50*
SMILES	USP28 inh	USP30 inh	USP17 block	USP8 block
O=S(=O)(NC1CCc2ccccc21)c1ccc(-n2cnnn2)cc1 (stereo not given)	24	39*	4	11
O=S1(=O)CCN(CC2CCCO2)c2c(Oc3ccc(F)cc3)nc(F)c(Cl)c21 (stereo not given)	14	11	34*	70*
Cc1cc(C)cc(C(=O)OCC(=O)Nc2ccc3c(c2)OCCO3)c1	2	14	5	1
CSc1ncc(C(=O)NC(C)c2ccccc2)c(-c2ccccc2)n1 (stereo not given)	8	23	60*	21
Cn1c(=O)n(Cc2ccccc2F)c(=O)c2c1nc1n2CCCN1Cc1ccccc1	22	40*	7	-12
COc1ccccc1NC(=O)c1cc(S(=O)(=O)N2CCCc3ccccc32)ccc1F	0	11	43*	-2
COc1ccc(C2CC(=O)Nc3ccc4ccccc4c32)cc1OC (stereo not given)	3	7	1	-4
CN(Cc1ccc2c(c1)OCO2)C(=O)CCNC(=O)c1ccc(Cl)cc1	6	12	2	4

Compound activity deposited in PubChem BioAssay by Buhrlage Lab, Dana-Farber Cancer Institute and Novartis Institutes for BioMedical Research (Cambridge, Mass).
